Each structure is given as a SMILES string. Unmarked numbers belong to inactive results. Records with an inconclusive call do not appear. Activity calls are given as the source filed them. Unless noted, the call rests on the fitted dose curve; in most records, active means well fitted curve in the direction sought with a large enough effect; inconclusive means small, poorly fitted or top-dose-only effect, or another doubt; inactive means no such curve, though single readings can be large; an effect the other way counts as inactive or inconclusive. Bounds are passed on as bounds.

Experiment [1] concerns the target Cytochrome P450 1A2 (Homo sapiens) (UniProt P05177). In words: p450-cyp1a2 (AID 410; calls by dose curve; further: potency means the concentration at half of the fitted maximal effect). The procedure, abridged:
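Luminescent readout of luciferin formed from Luciferin-ME by human CYP1A2; data normalized against complete inhibition by 57 uM furafylline. Enzyme 20nM, substrate 100uM at Km, 100mM KPO4 buffer, 60 min reaction at room temperature.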

Experiment [2] in a line: NFAT Signaling Pathway (AID 444; active means well fitted curve in either direction with a large enough effect, not every such curve was filed as active;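 further: carbachol stimulus at about its EC50 of 1 µM final; on the % scale 0 is the no-effect control and ±100 the full control effect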). As to conditions: Jurkat NFAT-bla M1, carbachol, beta-lactamase ratio, 5 h; at 7.69 µM (top of the series) unless noted. The procedure, abridged:
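Jurkat cells with NFAT-driven β-lactamase reporter and co-expressed M1 receptor, stimulated with carbachol (final 1 uM, ~EC50), compound titration, 5 h at 37 °C. CCF4 loaded 1 h at RT; 460/530 nm ratio gave %activity and AC50.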

The nature of experiment [3]: Stat Signaling Pathway (AID 446; active means well fitted curve in either direction with a large enough effect, not every such curve was filed as active;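 further: ME-180 cervical cancer cells given 40 pM IL-6 alongside compound; SIE-controlled beta-lactamase reporter measured as 460/530 nm FRET emission ratio; on the % scale 0 is the no-effect control and ±100 the full control effect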). The procedure, abridged: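 Reporter line: ME-180 cervical carcinoma, SIE-beta-lactamase. Treatment: compound with 40 pM IL-6, 5 hrs, 37 C, in low-serum OPTI-MEM with 10 mM HEPES pH 7.3. Detection: 460/530 nm fluorescence.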
The target in experiment [4] is Glucocorticoid receptor (Homo sapiens) (UniProt P04150). In words: GR-GFP Redistribution (AID 450;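 active means compounds whose dose series gives a full or clear partial fitted curve of increased nuclear translocation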; further: potency means the concentration at half of the fitted maximal effect). As to conditions: U2OS GR-GFP nuclear translocation, laser cytometry, 2 h.
Experiment [5] has the same target. The experiment in a line: GR-EFC Redistribution (AID 451; calls by dose curve; further: potency means the concentration at half of the fitted maximal effect). The settings on record: CHO-K1 GR-EFC translocation, beta-gal luminescence, 2 h. The procedure, abridged: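 CHO-K1 cells expressing nuclear EA and GR-ED fragments of b-gal; compounds titrated up to 46 uM final, 2 h at 37 C. GR nuclear translocation read as complemented b-gal luminescence after 1 h RT detection.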

The target of experiment [6] is Mitogen-activated protein kinase 10 (Mus musculus) (UniProt Q61831). The experiment in a line: JNK3 AlphaScreen Assay (AID 530; active means well fitted curve in either direction with a large enough effect, not every such curve was filed as active;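 further: kinase came from lysate of stimulated human HepG2 cells; signal reports phosphorylation of biotinylated GST-cJun 1-79 at Ser73 with 10 µM ATP; on the % scale 0 is the no-effect control and ±100 the full control effect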). The procedure, abridged:
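Pre-activated (IL-1β/TNFα) JNK3 in HepG2 lysates phosphorylates biotin-GST-cJun(1-79), 10 uM ATP; anti-phospho-cJun(Ser73) AlphaScreen read at room temperature, pH 7.6 Tris buffer. Compounds pre-incubated 15 min as titrations.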
(In general: Bead proximity is the source of the signal in Alpha formats.)

Experiment [7] addresses 3',5'-cyclic-AMP phosphodiesterase 4B (Homo sapiens) (UniProt Q07343). The experiment in a line: qHTS Assay for Inhibitors of PDE-IV (AID 607; active means well fitted activation curve with a large enough effect in the main read-out, with a control signal flat, not every such curve was filed as active; further: % of control where 0% means no effect). The procedure, abridged: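 Cell-based read-out of cAMP via a modified cyclic nucleotide-gated channel and membrane potential dye (535/590 nm) in HEK293 cells expressing PDE4 endogenously. Compounds tested up to 22.9 uM final; 100 uM RO 20-1724 reference.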
Background: Quantitative high-throughput screening tests each substance at several concentrations.

Experiment [8] has as its target Cytochrome P450 3A4 (Homo sapiens) (UniProt P08684). In words: qHTS Assay for Activators of Cytochrome P450 3A4 (AID 885). Further: nearly all actives have a fitted effect of over 65% in size. The procedure, abridged:
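Signal was normalized against complete inhibition by 57 uM ketoconazole. The reaction used 20nM CYP3A4 with 25uM Luciferin-PPXE, 10-min compound preincubation and a 60-min NADPH-supported step at RT.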

Experiment [9] deals with Dual specificity protein kinase CLK4 (Homo sapiens) (UniProt Q9HAZ1). The experiment in a line: qHTS Assay for Inhibitors of CDC-like Kinase 4 (Kinase-Glo Assay) (AID 1770). Further: nearly all actives have a fitted effect of over 65% in size. Further: potency means the concentration at half of the fitted maximal effect. The procedure, abridged:
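25 nM Clk4 with 100 uM RS repeat peptide and 1 uM ATP (final) in Tris pH7.5, 10 mM MgCl2, 4.5 h at room temperature. Remaining ATP measured by Kinase-Glo luciferase luminescence.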

Experiment [10] shares this target. The experiment in a line: qHTS Assay for Inhibitors of CDC-like Kinase 4 (ADP-Glo Assay) (AID 1771). Further: nearly all actives have a fitted effect of over 70% in size. Further: potency means the concentration at half of the fitted maximal effect. The procedure, abridged: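 Luminescence from ADP-Glo reports ADP produced by 25 nM Clk4 acting on 100 uM RS repeat peptide with 1 uM ATP over 1 hr at room temperature; residual ATP is depleted before ADP is converted to ATP for detection.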
Experiment [11] shares this target. The experiment in a line: qHTS Assay for Inhibitors of CDC-like Kinase 4 (ADP-FP Assay) (AID 1795).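 Further: recombinant human CLK4 phosphorylating RS repeat peptide at 1 µM ATP; on the % scale 0 is the no-effect control and ±100 the full control effect; nearly all actives have a fitted effect of over 60% in size.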 The procedure, abridged: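 Recombinant Clk4 (6.25 nM) phosphorylated 100 uM RS repeat peptide with 1 uM ATP in 25 mM Tris pH 7.5, 10 mM MgCl2, 0.5 mM EGTA, 2.5 mM DTT, 0.01% Triton X-100 for 1 h. ADP was detected by Transcreener ADP2 competitive fluorescence polarization after 30 min at room temperature.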

Experiment [12] addresses Ubiquitin carboxyl-terminal hydrolase 1 (Homo sapiens) (UniProt O94782). The experiment in a line: Inhibitors of USP1/UAF1: Pilot qHTS (AID 504865).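 Further: rhodamine fluorescence freed from ubiquitin-rhodamine substrate followed over time; top concentration of the series differs between compounds; on the % scale 0 is the no-effect control and ±100 the full control effect; nearly all actives have a fitted effect of over 35% in size.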 The procedure, abridged: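 USP1/UAF1 complex at 1 nM preincubated 15 min at room temperature with compound, then Ub-Rho substrate added at 150 nM final. Fluorescence (480/540 nm) read kinetically in 50 mM HEPES pH 7.8, 0.5 mM EDTA, 1 mM TCEP, 0.1 mg/ml BSA, 0.01% Tween-20.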

The target in experiment [13] is Lysosomal acid glucosylceramidase (Homo sapiens) (UniProt P04062). The experiment in a line: Glucocerebrosidase-p2 (AID 348; in the data active means potency below about 10 µM; further: potency means the concentration at half of the fitted maximal effect). The settings on record: purified GBA, blue fluorogenic substrate, 40 min. The procedure, abridged:
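Compounds titrated from 0.6 nM upwards against 0.2 nM enzyme in pH 5.9 citric acid/KH2PO4, taurocholate, tween-20; blue fluorogenic substrate 80 uM, 40 min room temperature, stopped and read Ex 365/Em 440 for AC50.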

Experiment [14] is described as follows: AP1 Signaling Pathway (AID 357; active means well fitted curve in either direction with a large enough effect, not every such curve was filed as active;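 further: ME-180 reporter cells stimulated with EGF at its EC50 level; on the % scale 0 is the no-effect control and ±100 the full control effect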). As to conditions: ME-180 (cervical carcinoma) AP-1-bla reporter, EGF-induced, beta-lactamase ratio, 5 h; at 7.69 µM (top of the series) unless noted. The procedure, abridged: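 In this screen, ME-180 cells in Opti-MEM with 0.5% dialyzed FBS received EC50 EGF and compound titrations for 5 h. AP-1 reporter beta-lactamase was detected via CCF4 ratio, giving AC50 for positive and negative modulators.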

For experiment [15], the target named is Cytochrome P450 2C9 (Homo sapiens) (UniProt P11712). The experiment in a line: qHTS Assay for Inhibitors and Substrates of Cytochrome P450 2C9 (AID 883). Further: nearly all actives have a fitted effect of over 60% in size. Further: potency means the concentration at half of the fitted maximal effect. The procedure, abridged: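 Signal: luciferase luminescence reporting luciferin produced by CYP2C9. Conditions: 10nM enzyme, Luciferin-H 100uM at KM, 25mM KPO4, 37C, 60 min NADPH-driven reaction. Reference: 57uM sulphaphenazole as 100% inhibition.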

Experiment [16] deals with Cytochrome P450 3A4 (Homo sapiens) (UniProt P08684). The experiment in a line: qHTS Assay for Inhibitors and Substrates of Cytochrome P450 3A4 (AID 884). Further: potency means the concentration at half of the fitted maximal effect; nearly all actives have a fitted effect of over 50% in size. The procedure, abridged:
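20 nM human CYP3A4 with 25 uM Luciferin-PPXE (at KM) in 200 mM KPO4, preincubated 10 min with compound; NADPH regeneration started a 60 min RT reaction. Luciferin detected by luminescence, normalized to 57 uM ketoconazole as full inhibition.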

Experiment [17] has as its target Cytochrome P450 2D6 (Homo sapiens) (UniProt P10635). In words: qHTS Assay for Inhibitors and Substrates of Cytochrome P450 2D6 (AID 891). Further: potency means the concentration at half of the fitted maximal effect; nearly all actives have a fitted effect of over 60% in size. The procedure, abridged: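 Human CYP2D6 (5 nM) with 30 uM Luciferin-ME EGE (at Km) in 100 mM KPO4, compound preincubated 10 min, then NADPH regeneration system for 60 min at room temperature. Luciferin read by luminescence; normalized to 1.43 uM quinidine.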

In experiment [18] the target is Cytochrome P450 2C19 (Homo sapiens) (UniProt P33261). In words: qHTS Assay for Inhibitors and Substrates of Cytochrome P450 2C19 (AID 899). Further: potency means the concentration at half of the fitted maximal effect; nearly all actives have a fitted effect of over 60% in size. The procedure, abridged: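 Signal comes from luciferase acting on luciferin released by CYP2C19-mediated hydroxylation of Luciferin-H EGE, 10uM (KM). Assay mix: 5nM enzyme, 50mM KPO4; 60 min at 37C with NADPH regeneration. Data normalized against 57uM ketoconazole.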

Chain of Lysosomal acid glucosylceramidase (Homo sapiens) (P04062 whole entry, looked up): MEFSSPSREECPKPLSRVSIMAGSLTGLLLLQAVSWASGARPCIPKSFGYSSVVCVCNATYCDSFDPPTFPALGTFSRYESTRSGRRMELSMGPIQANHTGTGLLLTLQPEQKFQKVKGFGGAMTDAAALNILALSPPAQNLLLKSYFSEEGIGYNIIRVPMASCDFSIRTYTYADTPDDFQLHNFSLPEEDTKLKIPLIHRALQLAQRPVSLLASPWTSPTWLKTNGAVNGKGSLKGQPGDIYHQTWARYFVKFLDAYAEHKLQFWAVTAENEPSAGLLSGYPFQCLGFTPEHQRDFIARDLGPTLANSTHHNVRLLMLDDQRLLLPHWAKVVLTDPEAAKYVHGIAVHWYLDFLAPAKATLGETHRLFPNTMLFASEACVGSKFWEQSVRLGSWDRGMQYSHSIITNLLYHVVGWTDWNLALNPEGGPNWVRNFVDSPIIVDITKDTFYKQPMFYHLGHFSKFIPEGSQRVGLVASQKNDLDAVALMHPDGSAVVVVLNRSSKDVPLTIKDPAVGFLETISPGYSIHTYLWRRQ
Chain of Cytochrome P450 3A4 (Homo sapiens) (P08684 whole entry, looked up): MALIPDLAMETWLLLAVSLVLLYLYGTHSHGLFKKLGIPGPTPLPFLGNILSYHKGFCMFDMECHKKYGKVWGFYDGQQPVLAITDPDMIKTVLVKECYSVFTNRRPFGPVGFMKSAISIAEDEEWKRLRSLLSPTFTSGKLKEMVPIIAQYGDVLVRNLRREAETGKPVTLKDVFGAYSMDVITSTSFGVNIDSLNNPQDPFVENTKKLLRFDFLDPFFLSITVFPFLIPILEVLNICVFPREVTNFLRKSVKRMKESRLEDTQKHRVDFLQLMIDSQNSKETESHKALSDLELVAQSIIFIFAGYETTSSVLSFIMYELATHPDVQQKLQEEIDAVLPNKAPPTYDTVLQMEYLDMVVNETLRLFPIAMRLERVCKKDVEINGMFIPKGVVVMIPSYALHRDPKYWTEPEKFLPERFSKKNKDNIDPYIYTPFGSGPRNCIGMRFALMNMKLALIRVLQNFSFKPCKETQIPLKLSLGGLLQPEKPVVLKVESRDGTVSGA
Chain of 3',5'-cyclic-AMP phosphodiesterase 4B (Homo sapiens) (Q07343 whole entry, looked up): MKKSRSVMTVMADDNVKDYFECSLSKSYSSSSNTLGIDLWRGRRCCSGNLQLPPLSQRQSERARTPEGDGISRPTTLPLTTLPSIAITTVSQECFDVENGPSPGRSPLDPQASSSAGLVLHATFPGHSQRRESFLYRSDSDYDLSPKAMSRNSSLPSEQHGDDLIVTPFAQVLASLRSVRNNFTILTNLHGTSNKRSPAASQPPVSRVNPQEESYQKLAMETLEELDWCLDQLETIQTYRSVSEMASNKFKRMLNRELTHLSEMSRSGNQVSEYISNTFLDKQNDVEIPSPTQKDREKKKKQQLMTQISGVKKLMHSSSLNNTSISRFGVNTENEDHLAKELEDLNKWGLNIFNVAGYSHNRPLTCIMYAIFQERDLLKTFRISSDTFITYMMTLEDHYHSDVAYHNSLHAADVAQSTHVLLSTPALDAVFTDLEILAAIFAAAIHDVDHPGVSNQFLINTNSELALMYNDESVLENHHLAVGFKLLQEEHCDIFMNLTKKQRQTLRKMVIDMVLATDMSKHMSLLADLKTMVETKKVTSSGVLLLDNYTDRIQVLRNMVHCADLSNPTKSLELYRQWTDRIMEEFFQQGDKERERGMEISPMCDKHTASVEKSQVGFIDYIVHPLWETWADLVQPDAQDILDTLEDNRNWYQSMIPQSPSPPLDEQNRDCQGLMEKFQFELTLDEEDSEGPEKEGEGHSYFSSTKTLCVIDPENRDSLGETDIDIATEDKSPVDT
Chain of Dual specificity protein kinase CLK4 (Homo sapiens) (Q9HAZ1 whole entry, looked up): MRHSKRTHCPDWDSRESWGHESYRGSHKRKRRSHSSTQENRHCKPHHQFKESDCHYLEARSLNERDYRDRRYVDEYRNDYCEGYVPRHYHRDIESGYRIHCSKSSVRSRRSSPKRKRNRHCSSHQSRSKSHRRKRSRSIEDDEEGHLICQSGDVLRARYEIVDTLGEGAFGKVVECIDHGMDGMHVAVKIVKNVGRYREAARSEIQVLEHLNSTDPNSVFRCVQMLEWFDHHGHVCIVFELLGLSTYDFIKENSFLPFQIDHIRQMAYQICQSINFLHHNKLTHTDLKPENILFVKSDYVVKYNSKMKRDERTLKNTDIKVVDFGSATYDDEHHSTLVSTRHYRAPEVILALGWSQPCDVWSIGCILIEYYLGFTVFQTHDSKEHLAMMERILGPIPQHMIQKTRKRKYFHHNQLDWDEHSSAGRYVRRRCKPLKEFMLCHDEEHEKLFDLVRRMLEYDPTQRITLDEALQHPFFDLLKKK
Chain of Glucocorticoid receptor (Homo sapiens) (P04150 whole entry, looked up, the tested form may be a part): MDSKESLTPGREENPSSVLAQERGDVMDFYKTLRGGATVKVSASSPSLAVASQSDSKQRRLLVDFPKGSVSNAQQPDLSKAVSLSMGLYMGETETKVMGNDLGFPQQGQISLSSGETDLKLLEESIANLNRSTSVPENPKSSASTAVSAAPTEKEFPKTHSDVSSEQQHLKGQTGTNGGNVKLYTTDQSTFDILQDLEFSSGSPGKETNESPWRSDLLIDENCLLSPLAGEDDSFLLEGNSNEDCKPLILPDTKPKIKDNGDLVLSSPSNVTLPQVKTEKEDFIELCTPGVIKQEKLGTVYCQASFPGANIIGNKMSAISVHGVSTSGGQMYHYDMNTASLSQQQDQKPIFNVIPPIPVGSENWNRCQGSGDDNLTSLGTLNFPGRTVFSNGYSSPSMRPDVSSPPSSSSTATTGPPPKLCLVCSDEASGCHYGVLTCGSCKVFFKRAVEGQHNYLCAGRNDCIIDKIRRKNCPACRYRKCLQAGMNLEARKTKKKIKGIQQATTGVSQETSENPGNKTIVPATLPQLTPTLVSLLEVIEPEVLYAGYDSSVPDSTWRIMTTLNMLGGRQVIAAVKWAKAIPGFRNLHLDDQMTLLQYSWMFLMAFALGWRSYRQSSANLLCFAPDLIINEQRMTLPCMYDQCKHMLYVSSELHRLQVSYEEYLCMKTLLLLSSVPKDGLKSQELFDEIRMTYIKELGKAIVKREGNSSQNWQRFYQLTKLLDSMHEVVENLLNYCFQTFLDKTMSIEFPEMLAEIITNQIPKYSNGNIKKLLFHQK
Chain of Cytochrome P450 1A2 (Homo sapiens) (P05177 whole entry, looked up): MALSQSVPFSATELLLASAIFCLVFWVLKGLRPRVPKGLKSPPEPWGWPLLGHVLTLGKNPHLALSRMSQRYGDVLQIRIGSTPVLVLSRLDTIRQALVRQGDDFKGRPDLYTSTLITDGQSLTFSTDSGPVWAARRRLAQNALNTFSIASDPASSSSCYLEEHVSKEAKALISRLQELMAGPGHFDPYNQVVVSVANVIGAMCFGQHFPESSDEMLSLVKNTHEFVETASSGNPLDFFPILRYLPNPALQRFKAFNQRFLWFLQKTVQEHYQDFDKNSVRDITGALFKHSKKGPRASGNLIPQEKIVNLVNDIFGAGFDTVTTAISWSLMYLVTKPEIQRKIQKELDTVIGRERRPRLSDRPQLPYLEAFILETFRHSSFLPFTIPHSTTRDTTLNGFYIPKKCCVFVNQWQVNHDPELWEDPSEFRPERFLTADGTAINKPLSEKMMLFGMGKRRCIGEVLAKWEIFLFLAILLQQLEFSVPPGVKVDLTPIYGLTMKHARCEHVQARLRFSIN
Chain of Ubiquitin carboxyl-terminal hydrolase 1 (Homo sapiens) (O94782 whole entry, looked up): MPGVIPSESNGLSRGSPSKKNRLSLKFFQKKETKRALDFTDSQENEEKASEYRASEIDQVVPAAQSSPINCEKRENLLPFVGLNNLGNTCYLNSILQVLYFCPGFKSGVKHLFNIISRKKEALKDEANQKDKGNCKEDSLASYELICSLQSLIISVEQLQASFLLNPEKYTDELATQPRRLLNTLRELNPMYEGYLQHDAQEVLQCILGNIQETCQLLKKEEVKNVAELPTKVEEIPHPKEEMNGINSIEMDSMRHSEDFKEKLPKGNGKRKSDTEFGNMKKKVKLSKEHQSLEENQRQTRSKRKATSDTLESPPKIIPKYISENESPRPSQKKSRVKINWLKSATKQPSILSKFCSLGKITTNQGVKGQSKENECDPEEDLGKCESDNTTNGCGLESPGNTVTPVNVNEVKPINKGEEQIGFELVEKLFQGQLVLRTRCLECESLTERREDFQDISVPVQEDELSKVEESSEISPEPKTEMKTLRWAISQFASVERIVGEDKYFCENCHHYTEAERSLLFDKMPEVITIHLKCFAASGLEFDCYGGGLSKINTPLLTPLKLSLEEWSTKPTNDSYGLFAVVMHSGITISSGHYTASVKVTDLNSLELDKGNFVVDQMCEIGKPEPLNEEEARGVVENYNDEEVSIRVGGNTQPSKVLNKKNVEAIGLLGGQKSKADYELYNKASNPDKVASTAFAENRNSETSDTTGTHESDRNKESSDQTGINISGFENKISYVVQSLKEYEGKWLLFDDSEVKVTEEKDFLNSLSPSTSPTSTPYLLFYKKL
Chain of Cytochrome P450 2C9 (Homo sapiens) (P11712 whole entry, looked up): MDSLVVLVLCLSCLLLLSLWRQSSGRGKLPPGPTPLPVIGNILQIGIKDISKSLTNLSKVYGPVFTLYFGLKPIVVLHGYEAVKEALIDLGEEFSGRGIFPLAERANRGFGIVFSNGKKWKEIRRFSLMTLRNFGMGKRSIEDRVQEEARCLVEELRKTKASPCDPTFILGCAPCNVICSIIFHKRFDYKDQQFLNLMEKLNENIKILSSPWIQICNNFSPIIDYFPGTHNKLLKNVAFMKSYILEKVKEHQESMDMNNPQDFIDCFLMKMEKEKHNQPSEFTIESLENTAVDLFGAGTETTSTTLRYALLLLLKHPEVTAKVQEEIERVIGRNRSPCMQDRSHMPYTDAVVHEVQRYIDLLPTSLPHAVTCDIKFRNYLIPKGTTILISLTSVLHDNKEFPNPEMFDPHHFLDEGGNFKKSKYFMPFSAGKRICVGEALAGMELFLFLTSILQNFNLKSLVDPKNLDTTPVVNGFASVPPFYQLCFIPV

Take `COCCn1c(=O)c(-c2ccc(F)cc2)nc2cnc(Oc3ccccc3)nc21`: the Potency in [1] was 0.794 µM (active); in experiment [4] it was greater than 9.22 µM; in experiment [5], greater than 46 µM. Also, the activity change, negative = inhibition in experiment [2] was 9.44%. Also, the compound was classed as inactive in experiment [3] and in experiment [8]. Moreover, the Potency result in experiment [6], in experiment [7], in experiment [9], in experiment [10], in [11] and in experiment [12] was “inactive” throughout.

Take `COc1ccc2[nH]cc(CCNc3ncncc3-c3ccccc3OC)c2c1`: the Potency is greater than 11.4 µM in [13]; 2.51 µM (active) in experiment [1]; greater than 46 µM in experiment [4]; greater than 46 µM in experiment [5]; 0.251 µM (active) in experiment [15]; 0.126 µM (active) in [16]. The Potency in experiment [17] was 1.26 µM (active); in experiment [18] it was 0.0794 µM (active); in [9], 8.91 µM (active); in experiment [10], 25.1 µM (active). The activity change, negative = inhibition in [14] is -16.8%; in experiment [2], -9.5%. Further, the outcome in [3] and in [8] was inactive. Further, the Potency result in experiment [6], in [7] and in [12] was “inactive” each time.

As for `O=c1c(-c2ccccc2)nc2cnc(Oc3ccccc3)nc2n1C[C@H]1CCCO1`, the activity change, negative = inhibition was 180% in experiment [14] and 4.49% in [2]. Moreover, the outcome in [3] was inactive. In addition, the Potency in experiment [5] was greater than 46 µM. The Potency entry in experiment [6], in experiment [7], in experiment [9], in [10] and in experiment [11] was “inactive” each time.

`COc1ccc(CNc2cc(-c3cccc(NS(C)(=O)=O)c3)ncn2)c(OC)c1`: the Potency in experiment [13] is greater than 11.4 µM; in experiment [1], 15.8 µM (active); in [5], greater than 46 µM; in experiment [16], 2.51 µM (active). Further, the activity change, negative = inhibition in experiment [2] was -10.4%; in experiment [15], 30.9% [at 2.29 µM]. The result in experiment [3] and in [8] was inactive. Moreover, the Potency result in experiment [6], in experiment [7], in experiment [9] and in experiment [12] was “inactive” each time.

With `COc1ccc(Oc2ncc3nc(-c4ccc(F)cc4)c(=O)n(C[C@H]4CCCO4)c3n2)cc1`, the Potency in experiment [13] was greater than 11.4 µM; in experiment [4], greater than 9.22 µM; in experiment [5] it was greater than 46 µM. For the same compound, the activity change, negative = inhibition was -23.4% in [14] and 0.101% in [2]. Moreover, the compound was classed as inactive in experiment [3]. The Potency result in experiment [6], in experiment [7], in [9] and in experiment [12] was “inactive” each time.

(Values after PubChem BioAssay (NCATS).)
